According to PubChem BioAssay AID2587 (National Center for Advancing Translational Sciences (NCATS), 2010):
The source made the active and inactive calls. Calls come from the whole dose curve; as a rule, active = well fitted curve in the direction sought with a large enough effect; inactive = no such curve, though single readings can be large or run the other way.

Target: Lysosomal acid glucosylceramidase (Homo sapiens) (UniProt P04062)
Assay: qHTS Assay for Inhibitors and Activators of N370S glucocerebrosidase as a Potential Chaperone Treatment of Gaucher Disease: Chaperone Activity in Gauche Fibroblasts After Multi-day Incubation with Compound
Conditions: GC immunofluorescence, 5 days
Description: NIH Chemical Genomics Center [NCGC] NIH Molecular Libraries Probe Production Centers Network [MLPCN] MLPCN Grant: MH086442-01 Assay Submitter (PI): Wei Zheng Glucocerebrosidase (GC) catalyzes the hydrolysis of beta-glucocerebroside to glucose and ceramide in lysosomes. Mutations in the glucocerebrosidase gene result in Gaucher disease, an autosomal recessive lysosomal storage disorder. Many of the mutations encountered in patients with Gaucher disease are missense alterations that may cause misfolding, decreased stability and/or mistrafficking of this lysosomal protein. […] These inhibitors include iminosugar analogs and three non-iminosugar inhibitors identified from a previous HTS of 62,000 compounds with the wild type recombinant enzyme. However, the enhancement of enzyme activity by the chaperone action of an enzyme inhibitor must be balanced against the direct inhibition of the enzyme. An enzyme activator could also function as a chaperone by binding to the enzyme and helping to correct its misfolding and mistrafficking. […] This assay attempts to quantitate translocated glucocerebrosidase protein in patient-derived fibroblasts following extended compound incubation. […]
NCGC Assay Protocol Summary: 1. […] Visualized using a fluorescence microscope and the intensity of fluorescence in the selected areas were calculated. […]

Chain of Lysosomal acid glucosylceramidase (Homo sapiens) (P04062 whole entry N409S): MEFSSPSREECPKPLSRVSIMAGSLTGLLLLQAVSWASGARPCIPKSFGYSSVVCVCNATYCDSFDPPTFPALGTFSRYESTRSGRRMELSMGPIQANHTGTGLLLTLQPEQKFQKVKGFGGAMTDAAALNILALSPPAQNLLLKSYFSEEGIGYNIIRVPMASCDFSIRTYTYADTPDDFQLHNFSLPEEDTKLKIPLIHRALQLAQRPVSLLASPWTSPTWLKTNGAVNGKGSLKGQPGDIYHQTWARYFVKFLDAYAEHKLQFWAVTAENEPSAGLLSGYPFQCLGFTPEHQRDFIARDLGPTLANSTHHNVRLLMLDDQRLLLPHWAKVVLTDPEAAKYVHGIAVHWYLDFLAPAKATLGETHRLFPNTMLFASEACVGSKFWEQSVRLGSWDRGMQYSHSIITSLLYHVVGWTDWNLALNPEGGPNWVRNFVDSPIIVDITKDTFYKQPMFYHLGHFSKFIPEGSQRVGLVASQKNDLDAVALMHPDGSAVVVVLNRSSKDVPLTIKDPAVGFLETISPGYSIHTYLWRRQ

SMILES	Potency
S=C(NCCCc1cnc[nH]1)NCCCN(Cc1ccc(Cl)c(Cl)c1)c1ccc(Br)cn1	316 nM (active)
O=S(=O)(c1ccc2ccccc2c1)N1CCN(c2nc(-c3cccs3)nc3ccccc23)CC1	501 nM (active)
